{
  "source": "PubChem BioAssay (EPA / NIEHS)",
  "note": "Values joined by “and” are separate entries in the source; they are usually repeats but may differ in a detail not shown here. Identical values can stand only once. Where a structure was tested more than once in an assay, its records may differ in their call. Active and inactive are the calls of the source. How the source made its calls: active means hit-call score of the fitted dose curve at least 0.9, where 1 is the maximum; inactive means score below 0.9.",
  "data": [
    {"test": "CCTE_Shafer_MEA_acute_burst_percentage_mean: CCTE's Neural Acute Assay for Percentage of Spikes in a Burst, Shafer Lab (AID 2284017);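 on AC50: curve fitted for loss of signal so potency reflects decreased burst percentage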", "protocol": "CCTE_Shafer_MEA_acute assay is conducted using Axion Biosystems 48 well microelectrode array (MEA) plates and Maestro recording system. Each well of the MEA plate contains a grid of 16 microelectrodes embedded in the culture surface. Electrically active cells, such as neurons, can be cultured over the electrodes, and electrical activity in these cells can be recorded extracellularly. The spontaneous firing of neurons is captured from each electrode on a microsecond timescale providing both temporally and spatially precise data. […] The CCTE_Shafer_MEA_acute assay uses primary cultures of rat cortical neurons. As these cultures mature over time, neural networks develop functional activity and form cohesive networks in which electrical activity can be highly coordinated. Baseline 40-minute recordings are made on days post-plating 13 or 15, followed by a secondary 40-minute recording after chemical exposure.CCTE_Shafer_MEA_acute_burst_percentage_mean is a component of the CCTE_Shafer_MEA_acute assay. It measures the percentage of spikes (action potential firing) in a single-electrode burst (temporally-clustered groups of spikes) as the number of spikes in bursts divided by the total number of spikes during a recording in a microelectrode array (MEA) using Axion Biosystems Maestro 768 channel amplifier with the AxIS adaptive spike detector. The average of the burst percentages across electrodes is calculated to report a well-level value. The recordings before and after chemical treatment are used to calculate a percent change in the mean burst percentage in each well.Data from the assay component CCTE_Shafer_MEA_acute_burst_percentage_mean was analyzed into 1 assay endpoint. This assay endpoint, CCTE_Shafer_MEA_acute_burst_percentage_mean, was analyzed in the negative analysis fitting direction relative to DMSO as the negative control and baseline of activity. Using a type of functional reporter, gain or loss-of-signal activity can be used to understand electrical activity.\nSpontaneous activity in the cortical cultures was recorded using an Axion Biosystems Maestro 768 channel amplifier and Axion Integrated Studios (AxIS) v1.8 (or later) software. The amplifier recorded from all channels simultaneously (gain = 1200 x; sampling rate = 12.5 kHz/channel): raw signals were filtered with a Butterworth band-pass filter (300-5000 Hz), which filters out slower local field potentials leaving only fast potentials, i.e., \"spikes\", arising from extracellular currents associated with action potentials (Pine 2006; Wheeler and Nam 2011). On-line spike detection of filtered signals was conducted with the AxIS adaptive spike detector, using a threshold of 8x the root mean squared (rms) noise on each channel. Any electrodes with rms noise levels greater than 5 uV were grounded (e.g., no data were recorded). Once grounded, an electrode was grounded for the duration of the experiment. All recordings were conducted at 37 C. Wells were deemed usable if on the day of the exposure >/= 10 electrodes were active (defined as >/= 5 spikes/min). On DIV 13 or 15, a minimum of three wells from one cortical culture preparation were treated with each compound (0.03-40 uM). Prior to recording baseline activity, each mwMEA plate was placed in the Maestro at 37 C and allowed to sit for 20 min while firing rates stabilized. Baseline activity (40 min) was recorded before the addition of each compound. An additional 40 min of spontaneous activity was recorded in the presence of each compound. Changes in network parameters relative to baseline were assessed following compound treatment.", "values": [
      {"smiles": "ClC1C(Cl)C(Cl)C(Cl)C(Cl)C1Cl", "note": "(stereo not given)", "AC50": "1.53 µM (active)"},
      {"smiles": "O=C1c2ccccc2C(=O)N1SC(Cl)(Cl)Cl", "outcome": "inactive"},
      {"smiles": "O=S1OCC2C(CO1)C1(Cl)C(Cl)=C(Cl)C2(Cl)C1(Cl)Cl", "note": "(stereo not given)", "AC50": "25.5 µM (active)", "outcome": "inactive"},
      {"smiles": "COP(=S)(OC)Oc1ccc(SC)c(C)c1", "AC50": "29.1 µM (active)"},
      {"smiles": "CNC(=O)CSP(=S)(OC)OC", "outcome": "inactive"},
      {"smiles": "Clc1ccccc1-c1nnc(-c2ccccc2Cl)nn1", "outcome": "inactive"},
      {"smiles": "CCC(C)(C)C(=O)OC1=C(c2ccc(Cl)cc2Cl)C(=O)OC12CCCCC2", "outcome": "inactive", "AC50": "3.59 µM (active)"},
      {"smiles": "O=C(O)CCCOc1ccc(Cl)cc1Cl", "outcome": "inactive"},
      {"smiles": "CNC(=O)/C=C(\\C)OP(=O)(OC)OC", "outcome": "inactive"},
      {"smiles": "N#Cc1c(Cl)c(Cl)c(Cl)c(C#N)c1Cl", "AC50": "6.9 µM (active)"},
      {"smiles": "C[C@H]1[C@H](c2ccc(Cl)cc2)SC(=O)N1C(=O)NC1CCCCC1", "AC50": "19.8 µM (active)"},
      {"smiles": "CC(C)OC(=O)Nc1cccc(Cl)c1", "AC50": "20 µM (active)"},
      {"smiles": "O=[N+]([O-])/N=C1\\NCCN1Cc1ccc(Cl)nc1", "outcome": "inactive"},
      {"smiles": "CC[C@H](C)[C@H]1O[C@]2(C=C[C@@H]1C)C[C@@H]1C[C@@H](C/C=C(\\C)[C@@H](O[C@H]3C[C@H](OC)[C@@H](O[C@H]4C[C@H](OC)[C@@H](O)[C@H](C)O4)[C@H](C)O3)[C@@H](C)/C=C/C=C3\\CO[C@@H]4[C@H](O)C(C)=C[C@@H](C(=O)O1)[C@]34O)O2", "note": "(tested in a mixture with another compound)", "AC50": "0.0165 µM (active)"},
      {"smiles": "CC(C)N(C(=O)COc1nnc(C(F)(F)F)s1)c1ccc(F)cc1", "AC50": "30.6 µM (active) and 15 µM (active)"},
      {"smiles": "CCCN(CCC)c1c([N+](=O)[O-])cc(C(F)(F)F)cc1[N+](=O)[O-]", "AC50": "5.5 µM (active)"},
      {"smiles": "CC1(C)C(C=C(Cl)Cl)C1C(=O)OC(C#N)c1ccc(F)c(Oc2ccccc2)c1", "note": "(stereo not given)", "AC50": "210 nM (active) and 1.95 µM (active)"},
      {"smiles": "O=S(=O)(O)C(F)(F)C(F)(F)C(F)(F)C(F)(F)C(F)(F)C(F)(F)C(F)(F)C(F)(F)F", "outcome": "inactive"},
      {"smiles": "N#CN", "outcome": "inactive"},
      {"smiles": "CCC(C)Nc1c([N+](=O)[O-])cc(C(C)(C)C)cc1[N+](=O)[O-]", "note": "(stereo not given)", "outcome": "inactive"},
      {"smiles": "Oc1cc(Cl)ccc1Oc1ccc(Cl)cc1Cl", "AC50": "12.7 µM (active)"},
      {"smiles": "CCCN(CCOc1c(Cl)cc(Cl)cc1Cl)C(=O)n1ccnc1", "AC50": "34.6 µM (active)"},
      {"smiles": "Oc1ccc(Cl)cc1Cc1ccccc1", "AC50": "2.55 µM (active)"}
    ]}
  ]
}
